Over roughly 16,000 sequences, “rpm ratio (pull-down/input)” has its median near 0.94; the highest 2% begin near 1.7. Many of the other results were omitted from the sample, so the highest values are more common in it than they were.

These results are taken from PMC12820563, “FoxP3 forms a head-to-head dimer in vivo and stabilizes its multimerization on adjacent microsatellites”.

This assay has as its target T1, MBP-FoxP1dN (Mus musculus, UniProt P58462 326-579).
T1 sequence: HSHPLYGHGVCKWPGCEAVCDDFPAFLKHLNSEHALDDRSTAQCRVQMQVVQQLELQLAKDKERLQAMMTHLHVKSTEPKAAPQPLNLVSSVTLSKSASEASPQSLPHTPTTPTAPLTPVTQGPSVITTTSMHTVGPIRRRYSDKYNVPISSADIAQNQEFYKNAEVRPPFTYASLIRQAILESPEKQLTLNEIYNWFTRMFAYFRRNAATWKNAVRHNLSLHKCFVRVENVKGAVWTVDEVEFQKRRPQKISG
The experiment in a line: PD-seq (MBP pull-down with sequencing); 20 mM Tris-HCl pH 7.5, 100 mM NaCl, 1.5 mM MgCl2, 0.4 uM protein, 0.1 uM dsDNA library, 30 min, room temperature, amylose pull-down; high values mean tight binding. To be noted: protein: recombinant; tags: His6-MBP; chain copies: 2; dsDNA, one strand shown. In short, it runs like this: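 Binding is reads-per-million enrichment of pull-down over input, with replicates pooled. It comes from 30 min room-temperature incubation in Tris pH 7.5 buffer with NaCl and MgCl2 of 0.4 µM His6-MBP-tagged, N-terminally truncated mouse FoxP3 or FoxP1 fragment from E. coli with 0.1 µM Klenow-filled degenerate double-stranded DNA library, followed by amylose resin capture, three washes and Illumina sequencing of the released DNA.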
Take “GATGATTGTTCTCCCAGCTGATGAATTAAATTTGTCGAGTAAACAAATTTTCCTAATCTTTCTGTTCAAGCGCCATCTAC”: the binding signal was 1.06 RPM ratio (pull-down/input).

With “GATGATTGTTCTCCCAGCTGATGAATTATCATCATCGAGTAAACAAATTTTCCTAATCTTTCTGTTCAAGCGCCATCTAC”, the binding signal is 1.12 RPM ratio (pull-down/input).

With “GATGATTGTTCTCCCAGCTGATGAATTTTTATTTTCGAGTAAACAAATTTTCCTAATCTTTCTGTTCAAGCGCCATCTAC”, the binding signal was 2.75 RPM ratio (pull-down/input).

As for “GATGATTGTTCTCCCAGCTGATGAATTACTAAAATCGAGTAAACAAATTTTCCTAATCTTTCTGTTCAAGCGCCATCTAC”, the binding signal was 1.34 RPM ratio (pull-down/input).

On to “GATGATTGTTCTCCCAGCTGATGAATTTATGATGTCGAGTAAACAAATTTTCCTAATCTTTCTGTTCAAGCGCCATCTAC”, for which the binding signal is 1.51 RPM ratio (pull-down/input).

On to “GATGATTGTTCTCCCAGCTGATGAATTGCTGATTTCGAGTAAACAAATTTTCCTAATCTTTCTGTTCAAGCGCCATCTAC”, for which the binding signal was 1.31 RPM ratio (pull-down/input).

On to “GATGATTGTTCTCCCAGCTGATGAATTGATTATTTCGAGTAAACAAATTTTCCTAATCTTTCTGTTCAAGCGCCATCTAC”, for which the binding signal is 1.39 RPM ratio (pull-down/input).

With “GATGATTGTTCTCCCAGCTGATGAATTGGTCCCATCGAGTAAACAAATTTTCCTAATCTTTCTGTTCAAGCGCCATCTAC”, the binding signal was 0.976 RPM ratio (pull-down/input).

With “GATGATTGTTCTCCCAGCTGATGAATTTATTGTTTCGAGTAAACAAATTTTCCTAATCTTTCTGTTCAAGCGCCATCTAC”, the binding signal was 2.09 RPM ratio (pull-down/input).

As for “GATGATTGTTCTCCCAGCTGATGAATTTATTTGGTCGAGTAAACAAATTTTCCTAATCTTTCTGTTCAAGCGCCATCTAC”, the binding signal was 1.59 RPM ratio (pull-down/input).

In the case of “GATGATTGTTCTCCCAGCTGATGAATTCTGCGCGTCGAGTAAACAAATTTTCCTAATCTTTCTGTTCAAGCGCCATCTAC”, the binding signal is 0.978 RPM ratio (pull-down/input).

In the case of “GATGATTGTTCTCCCAGCTGATGAATTCTCTCTTTCGAGTAAACAAATTTTCCTAATCTTTCTGTTCAAGCGCCATCTAC”, the binding signal is 0.917 RPM ratio (pull-down/input).

For “GATGATTGTTCTCCCAGCTGATGAATTCATTCGGTCGAGTAAACAAATTTTCCTAATCTTTCTGTTCAAGCGCCATCTAC”, the binding signal was 0.807 RPM ratio (pull-down/input).

With “GATGATTGTTCTCCCAGCTGATGAATTTTCAATATCGAGTAAACAAATTTTCCTAATCTTTCTGTTCAAGCGCCATCTAC”, the binding signal was 1.06 RPM ratio (pull-down/input).

With “GATGATTGTTCTCCCAGCTGATGAATTTTTGGTATCGAGTAAACAAATTTTCCTAATCTTTCTGTTCAAGCGCCATCTAC”, the binding signal was 1.09 RPM ratio (pull-down/input).

For “GATGATTGTTCTCCCAGCTGATGAATTTGTGTAATCGAGTAAACAAATTTTCCTAATCTTTCTGTTCAAGCGCCATCTAC”, the binding signal was 1.97 RPM ratio (pull-down/input).

On to “GATGATTGTTCTCCCAGCTGATGAATTCGGGTTCTCGAGTAAACAAATTTTCCTAATCTTTCTGTTCAAGCGCCATCTAC”, for which the binding signal was 0.806 RPM ratio (pull-down/input).

As for “GATGATTGTTCTCCCAGCTGATGAATTAATGTTATCGAGTAAACAAATTTTCCTAATCTTTCTGTTCAAGCGCCATCTAC”, the binding signal was 1.95 RPM ratio (pull-down/input).

Regarding “GATGATTGTTCTCCCAGCTGATGAATTCTGTGTTTCGAGTAAACAAATTTTCCTAATCTTTCTGTTCAAGCGCCATCTAC”, the binding signal is 1.14 RPM ratio (pull-down/input).

For the sequence “GATGATTGTTCTCCCAGCTGATGAATTACGATCGTCGAGTAAACAAATTTTCCTAATCTTTCTGTTCAAGCGCCATCTAC”, the binding signal is 0.952 RPM ratio (pull-down/input).

With “GATGATTGTTCTCCCAGCTGATGAATTGATCTTCTCGAGTAAACAAATTTTCCTAATCTTTCTGTTCAAGCGCCATCTAC”, the binding signal is 0.956 RPM ratio (pull-down/input).

For “GATGATTGTTCTCCCAGCTGATGAATTTCTGATGTCGAGTAAACAAATTTTCCTAATCTTTCTGTTCAAGCGCCATCTAC”, the binding signal was 1.23 RPM ratio (pull-down/input).

In the case of “GATGATTGTTCTCCCAGCTGATGAATTCTTCATGTCGAGTAAACAAATTTTCCTAATCTTTCTGTTCAAGCGCCATCTAC”, the binding signal is 0.907 RPM ratio (pull-down/input).

On to “GATGATTGTTCTCCCAGCTGATGAATTCCTTGTTTCGAGTAAACAAATTTTCCTAATCTTTCTGTTCAAGCGCCATCTAC”, for which the binding signal was 0.969 RPM ratio (pull-down/input).

Turning to “GATGATTGTTCTCCCAGCTGATGAATTCAATAGATCGAGTAAACAAATTTTCCTAATCTTTCTGTTCAAGCGCCATCTAC”, the binding signal is 0.887 RPM ratio (pull-down/input).

For the sequence “GATGATTGTTCTCCCAGCTGATGAATTTGTGTGTTCGAGTAAACAAATTTTCCTAATCTTTCTGTTCAAGCGCCATCTAC”, the binding signal was 1.59 RPM ratio (pull-down/input).

Take “GATGATTGTTCTCCCAGCTGATGAATTCGTTCAATCGAGTAAACAAATTTTCCTAATCTTTCTGTTCAAGCGCCATCTAC”: the binding signal was 0.909 RPM ratio (pull-down/input).

For “GATGATTGTTCTCCCAGCTGATGAATTGCCAGTCTCGAGTAAACAAATTTTCCTAATCTTTCTGTTCAAGCGCCATCTAC”, the binding signal is 0.829 RPM ratio (pull-down/input).

Consider “GATGATTGTTCTCCCAGCTGATGAATTATTGGTATCGAGTAAACAAATTTTCCTAATCTTTCTGTTCAAGCGCCATCTAC”, for which the binding signal was 1.55 RPM ratio (pull-down/input).

Take “GATGATTGTTCTCCCAGCTGATGAATTAAGCCTATCGAGTAAACAAATTTTCCTAATCTTTCTGTTCAAGCGCCATCTAC”: the binding signal is 0.873 RPM ratio (pull-down/input).

Take “GATGATTGTTCTCCCAGCTGATGAATTGCGCGAATCGAGTAAACAAATTTTCCTAATCTTTCTGTTCAAGCGCCATCTAC”: the binding signal was 1.14 RPM ratio (pull-down/input).
